The values below come from PubChem BioAssay (NCI).

Structures are written as SMILES. About 83,000 compounds went through this panel and 20% of them were active in at least one assay; those are over-represented in the sample as a whole.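 Method: cells in 96-well plates; compound added at one concentration; 48 h incubation; percent growth measured; values under 10 scored active.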 A number with no mark means an inactive call. Active and inactive are the calls of the source.

For the experiment, the system named is OVCAR-3 ovarian. Put plainly: NCI-60 one-dose screen, 48 h (100 = growth as untreated, 0 = no growth, -100 = all killed). The note with it: 10 µM.
As to `Cc1ccc(CNC(=O)Cc2ccc3c(c2)CN(C2CCC(=O)NC2=O)C3=O)cc1` (stereo not drawn), the growth was 6.03% (active).
As to `CC1(c2ccccc2)NC(=O)N(CC(=O)Nc2ccc(C(=O)/C=C/c3ccc(Br)cc3)cc2)C1=O` (stereo not drawn), the growth was 27.4%.
On to `COc1ccc(-c2cc(C(=O)N=Nc3c(O)[nH]c4ccccc34)c3ccccc3n2)cc1`, for which the growth was -93.2% (active).
On to `Cc1ccn2c(C(=O)c3ccccc3)cc(-c3cc(-c4ccc(N(C)C)cc4)c(C#N)c(N)n3)c2c1`, for which the growth is 58.2%.
The same measure for `COc1ccc(C(=O)/C=C/c2cc(C(F)(F)F)cc(C(F)(F)F)c2)cc1S(N)(=O)=O`: -88.6% (active); for `COc1cccc2nc(Nc3ccc(F)c(NC(=O)c4ccc(CN5CCN(C)CC5)c(C(F)(F)F)c4)c3)ccc12`: -33.3% (active); for `O=C(Nc1cccc(C(F)(F)F)c1)c1cncc(C#Cc2cnc3ccc(N4CCOCC4)nn23)c1`: -23.6% (active).
The same measure for `O=C(CNc1nc(-c2ccccc2)cs1)Nc1ccc([N+](=O)[O-])cc1`: 13.1%; for `COC[C@@H](CC(C)C)N=C1N/C(=C\c2ccc3ncsc3c2)C(=O)N1C`: 3.27% (active); for `COc1ccsc1/C=N/NC(=O)c1[nH]c2ccc(Br)cc2c1-c1ccccc1`: 25.8%.
The same measure for `CCOC(=O)C1NN(c2ccc(S(N)(=O)=O)cc2)c2nc3nc(-c4cccs4)cc(-c4cccs4)c3c(=O)n21` (stereo not drawn): 89.9%.
Turning to `Nc1cc(-c2cccc(C(=O)NCc3ccc4c(c3)OCO4)c2)ccn1`, the growth was 98.5%.
On to `O=c1c2ccccc2nc(COc2ccccc2)n1/N=C/c1ccc(N2CCCC2)cc1`, for which the growth is 105%.
The same measure for `O=C(CNc1nc(-c2ccccc2)cs1)Nc1cccc([N+](=O)[O-])c1`: -44.6% (active).
In the case of `C#CCNC(=O)[C@]12CCC(C)(C)C[C@H]1C1=CC[C@@H]3[C@@](C)(CCC#N)[C@H](C(=C)C)CC[C@@]3(C)[C@]1(C)CC2`, the growth was 91.8%.
For `Cc1ccc(/C(CSc2nnc(-c3c[nH]c4ccccc34)n2-c2ccccc2)=N/O)cc1`, the growth is 14.7%.
Turning to `COC1=C[C@]23CCC(=O)N2CCc2cc4c(cc2[C@@H]3[C@@H]1OC(=O)CCCC(C)C)OCO4`, the growth is 45%.
`Cc1ccc(-c2nc3ccc(C(=O)N=Nc4c(O)[nH]c5ccc([N+](=O)[O-])cc45)cc3[nH]2)cc1`: the growth was 21.9%.
The same measure for `Cc1ccc(-c2nc(Nc3ccccc3C(=O)O)c3ccccc3n2)cc1`: 6.01% (active).
The same measure for `CSc1nc(-c2cccc(C)c2)c2cc(-c3ccccc3)n(C)c2n1`: -32.4% (active); for `CN(C)c1ccc(/C=C/C(=O)c2ccc(NC(=O)CN3C(=O)NC(C)(c4ccccc4)C3=O)cc2)cc1` (stereo not drawn): 61.7%; for `COc1cc(/C=C/C(=O)c2ccc(NC(=O)CN3C(=O)NC(C)(c4ccccc4)C3=O)cc2)cc(OC)c1OC` (stereo not drawn): -6.99% (active).
The same measure for `O=C(O)CCCCCCCCCCN1C(=O)/C(=C/c2cnc(-c3ccc(Cl)cc3)s2)SC1=S`: -15.1% (active); for `O=C(Nc1cccc(C(F)(F)F)c1)c1cncc(C#Cc2cnc3cccnn23)c1`: 43.7%; for `CC1(c2ccccc2)NC(=O)N(CC(=O)Nc2ccc(C(=O)/C=C/c3ccccc3)cc2)C1=O` (stereo not drawn): 37.7%.
In the case of `CN1C(=O)N(C)C2SC(N/N=C/c3ccccc3F)=NC21` (stereo not drawn), the growth is 6.19% (active).
In the case of `COc1ccccc1C(=O)NNC(=O)CSc1nc2c(c(=O)[nH]1)CCCC2`, the growth is 102%.
The same measure for `CCN1CCN(Cc2ccc(C(=O)Nc3cccc(-c4cn(-c5ccc6oc(=O)ccc6c5)nn4)c3)cc2C(F)(F)F)CC1`: -100% (active); for `COc1ccc(CN2[C@H](C(=O)NCc3ccc(C(=O)NO)cc3)Cc3c([nH]c4ccccc34)[C@H]2C2CC2)cc1`: 48.7%.
The same measure for `Cn1c(O)c(N=Nc2nc(-c3cc4ccccc4oc3=O)cs2)c2cc(Br)ccc21`: 96.4%; for `[2H]C([2H])([2H])Oc1ccc2ncc(C#Cc3cncc(C(=O)Nc4ccc(CN5CCN(C)CC5)c(C(F)(F)F)c4)c3)n2n1`: -78.8% (active).
The same measure for `O=C(c1ccc(Cl)cc1)C1[C@H](c2ccccc2Br)[C@@H](c2ccccc2)NC12C(=O)Nc1ccc(Br)cc12` (stereo partly drawn): -8.88% (active); for `C=C(C)[C@@H]1CC[C@]2(COP(=O)(OCC)OCC)CC[C@]3(C)[C@H](CC[C@@H]4[C@@](C)(CCCN)[C@H](C(=C)C)CC[C@]43C)[C@@H]12`: 24.2%.
